This is part of a sample that, as a whole, favours compounds with a hit. Of some 83,000 tested, about 20% had one in any assay.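 Growth was measured after 48 h exposure to one concentration of compound in 96-well plates. Values under 10 count as active.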 Active and inactive are the calls of the source.
What was measured:
Assay in all cases: NCI-60 one-dose screen, 48 h (100 = growth as untreated, 0 = no growth, -100 = all killed)
SR leukemia = settings: 10 µM unless noted
RPMI-8226 leukemia = settings: 10 µM unless noted
OVCAR-8 ovarian = settings: 10 µM unless noted
OVCAR-5 ovarian = settings: 10 µM unless noted
OVCAR-4 ovarian = settings: 10 µM unless noted
SK-OV-3 ovarian = settings: 10 µM unless noted
IGROV1 ovarian = settings: 10 µM unless noted
OVCAR-3 ovarian = settings: 10 µM unless noted
NCI/ADR-RES ovarian = settings: 10 µM unless noted
T-47D breast = settings: 10 µM unless noted
BT-549 breast = settings: 10 µM unless noted
MDA-MB-435 melanoma = settings: 10 µM unless noted
SW-620 colon = settings: 10 µM unless noted
MCF7 breast = settings: 10 µM unless noted
HCT-116 colon = settings: 10 µM unless noted
HCC-2998 colon = settings: 10 µM
KM12 colon = settings: 10 µM unless noted

Measured: growth

O=C1NC(=O)[C@@H](c2cn3c4c(cccc24)CCC3)[C@@H]1c1c[nH]c2ccccc12
active: SK-OV-3 ovarian -0.0481% | NCI/ADR-RES ovarian 9.44% | MDA-MB-435 melanoma -13.2% | HCT-116 colon 2.94% | KM12 colon 4.42%
inactive: SR leukemia 13.8% | RPMI-8226 leukemia 22.8% | OVCAR-8 ovarian 11.3% | OVCAR-5 ovarian 48% | OVCAR-4 ovarian 55.4% | IGROV1 ovarian 27.7% | OVCAR-3 ovarian 18.4% | T-47D breast 24.3% | BT-549 breast 16.2% | SW-620 colon 27.5% | MCF7 breast 19.5% | HCC-2998 colon 18.4%

COC(=O)Nc1nc2ccc(C(=O)c3ccc(N(C)C4COC4)cc3)cc2[nH]1
active: SK-OV-3 ovarian 6.93% | BT-549 breast 9.02% | MDA-MB-435 melanoma -25.5% | HCT-116 colon 7.08%
inactive: SR leukemia 14.4% | RPMI-8226 leukemia 22.5% | OVCAR-8 ovarian 11% | OVCAR-5 ovarian 52.4% | OVCAR-4 ovarian 57.2% | IGROV1 ovarian 28.5% | OVCAR-3 ovarian 31.9% | NCI/ADR-RES ovarian 12% | T-47D breast 57.5% | SW-620 colon 28.5% | MCF7 breast 16.3% | HCC-2998 colon 11% | KM12 colon 15.7%

COCCOc1cnc2ccn([C@H](C)c3nnc4c(F)cc(-c5cnn(C)c5)cn34)c(=O)c2c1
inactive: SR leukemia 84% | RPMI-8226 leukemia 78.8% | OVCAR-8 ovarian 86.9% | OVCAR-5 ovarian 31.5% | OVCAR-4 ovarian 88.4% | SK-OV-3 ovarian 82.4% | IGROV1 ovarian 66.3% | OVCAR-3 ovarian 102% | NCI/ADR-RES ovarian 91.3% | T-47D breast 94.6% | BT-549 breast 105% | MDA-MB-435 melanoma 60% | SW-620 colon 35.5% | MCF7 breast 103% | HCT-116 colon 99.9% | KM12 colon 28.3%

CC1=CC2c3oc(-c4ccccc4)c(C(=O)c4ccccc4)c3CNC2C=C1 (stereo unspecified)
inactive: SR leukemia 89.6% | RPMI-8226 leukemia 105% | OVCAR-8 ovarian 83.6% | OVCAR-5 ovarian 88.8% | OVCAR-4 ovarian 117% | SK-OV-3 ovarian 83.3% | IGROV1 ovarian 102% | OVCAR-3 ovarian 106% | NCI/ADR-RES ovarian 94.6% | T-47D breast 91.3% | BT-549 breast 103% | MDA-MB-435 melanoma 107% | SW-620 colon 97.1% | MCF7 breast 84.2% | HCT-116 colon 92.2% | HCC-2998 colon 102% | KM12 colon 101%

CN(C)C1CCN(C(=O)c2ccc(NC(=O)Nc3ccc(-c4nc(N5CCOCC5)nc(N5CCOCC5)n4)cc3)cc2)CC1
active: SR leukemia 3.59% [2.5 µM] | RPMI-8226 leukemia -2.37% [2.5 µM] | OVCAR-8 ovarian -20.9% [2.5 µM] | OVCAR-5 ovarian -2.63% [2.5 µM] | OVCAR-4 ovarian -29.9% [2.5 µM] | SK-OV-3 ovarian -51.9% [2.5 µM] | IGROV1 ovarian -54.8% [2.5 µM] | OVCAR-3 ovarian 2.07% [2.5 µM] | T-47D breast -45.3% [2.5 µM] | BT-549 breast -10.1% [2.5 µM] | MDA-MB-435 melanoma -16.6% [2.5 µM] | SW-620 colon 8.13% [2.5 µM] | MCF7 breast 3.87% [2.5 µM] | KM12 colon 5.58% [2.5 µM]
inactive: NCI/ADR-RES ovarian 95.6% [2.5 µM] | HCT-116 colon 12.8% [2.5 µM]

CO[C@H]1C[C@@H]2CC[C@@H](C)[C@@](O)(O2)C(=O)C(=O)N2CCCC[C@H]2C(=O)O[C@H]([C@H](C)C[C@@H]2CC[C@@H](OC(=O)C(C)(CO)CO)[C@H](OC)C2)CC(=O)[C@H](C)/C=C(\C)[C@@H](O)[C@@H](OC)C(=O)[C@H](C)C[C@H](C)\C=C/C=C/C=C/1C
inactive: RPMI-8226 leukemia 11.4% | OVCAR-8 ovarian 22.3% | OVCAR-5 ovarian 47.1% | OVCAR-4 ovarian 28.2% | SK-OV-3 ovarian 20.4% | IGROV1 ovarian 11.4% | OVCAR-3 ovarian 33.5% | NCI/ADR-RES ovarian 45.9% | MDA-MB-435 melanoma 33.1% | SW-620 colon 42.7% | HCT-116 colon 23.8% | HCC-2998 colon 41.6% | KM12 colon 34.1%
active: SR leukemia 3.69% | T-47D breast -6.15% | BT-549 breast 0.892% | MCF7 breast 5.53%

COc1ncc(-c2ccc3nccc(-c4ccnnc4)c3c2)cc1NS(=O)(=O)c1ccc(F)cc1F
active: SR leukemia -16.9% | RPMI-8226 leukemia -35.4% | OVCAR-8 ovarian -17% | OVCAR-5 ovarian 7.97% | OVCAR-4 ovarian -8.87% | SK-OV-3 ovarian -52.1% | IGROV1 ovarian -24.1% | OVCAR-3 ovarian -58% | NCI/ADR-RES ovarian -20% | T-47D breast -25.3% | BT-549 breast -31.7% | MDA-MB-435 melanoma -78% | SW-620 colon -30.9% | MCF7 breast 8.48% | HCT-116 colon -48.7% | HCC-2998 colon -78.4% | KM12 colon -60.5%

COc1cc2c(cc1OCCCCCCN1CCN(c3ncnc4ccccc34)CC1)N=CC1CCCN1C2=O (stereo unspecified)
active: SR leukemia -29.6% | RPMI-8226 leukemia -47.4% | OVCAR-8 ovarian -12.1% | OVCAR-4 ovarian -14.4% | IGROV1 ovarian 1.08% | OVCAR-3 ovarian -6.78% | NCI/ADR-RES ovarian 6.93% | T-47D breast 6.98% | BT-549 breast -40.8% | MDA-MB-435 melanoma -77.1% | SW-620 colon -19.1% | HCT-116 colon 3.4% | KM12 colon -27.9%
inactive: OVCAR-5 ovarian 10.2% | SK-OV-3 ovarian 20.7% | MCF7 breast 11.2%

COc1ccc(COc2cc3oc(=O)c4cc(C(C)O)ccc4c3cc2OC)cc1 (stereo unspecified)
inactive: SR leukemia 18.6% | RPMI-8226 leukemia 68% | OVCAR-8 ovarian 25% | OVCAR-5 ovarian 86% | OVCAR-4 ovarian 53.8% | SK-OV-3 ovarian 40.5% | IGROV1 ovarian 57.6% | OVCAR-3 ovarian 58.6% | NCI/ADR-RES ovarian 56.1% | T-47D breast 44.2% | BT-549 breast 59.8% | SW-620 colon 49.7% | MCF7 breast 45.6% | HCT-116 colon 49% | KM12 colon 53%
active: MDA-MB-435 melanoma 3.55%

C[C@H](NC(=O)c1c(N)nn2cccnc12)c1cc2cccc(C#Cc3cnn(C)c3)c2c(=O)n1-c1ccccc1
inactive: OVCAR-8 ovarian 28.1% | OVCAR-5 ovarian 45.1% | OVCAR-4 ovarian 31.1% | OVCAR-3 ovarian 19.9% | NCI/ADR-RES ovarian 31.1% | MDA-MB-435 melanoma 30.9% | SW-620 colon 13.4%
active: SR leukemia 3.42% | RPMI-8226 leukemia 4.95% | SK-OV-3 ovarian -1.83% | IGROV1 ovarian -22.7% | T-47D breast -22.3% | BT-549 breast 2.12% | MCF7 breast 5.42% | HCT-116 colon 1.33% | KM12 colon -14%

CC(=O)NCC(=O)N1[C@@H]2CC[C@H]1c1ccc(Nc3ncc(C(F)(F)F)c(NC4CCC4)n3)cc12
inactive: RPMI-8226 leukemia 71.4% [2.5 µM] | OVCAR-8 ovarian 55.3% [2.5 µM] | OVCAR-5 ovarian 32.4% [2.5 µM] | OVCAR-4 ovarian 64.4% [2.5 µM] | SK-OV-3 ovarian 15.9% [2.5 µM] | IGROV1 ovarian 31.5% [2.5 µM] | OVCAR-3 ovarian 67.8% [2.5 µM] | NCI/ADR-RES ovarian 59.7% [2.5 µM] | T-47D breast 88.4% [2.5 µM] | BT-549 breast 36.3% [2.5 µM] | MDA-MB-435 melanoma 39.9% [2.5 µM] | SW-620 colon 16.3% [2.5 µM] | MCF7 breast 25.1% [2.5 µM] | HCT-116 colon 13.4% [2.5 µM]
active: SR leukemia 2.18% [2.5 µM] | KM12 colon 3.64% [2.5 µM]

C=CC(=O)N1CCC(Oc2cc3c(Nc4ccc(Cl)c(Cl)c4F)ncnc3cc2OC)CC1
inactive: RPMI-8226 leukemia 35% | OVCAR-8 ovarian 18.4% | OVCAR-5 ovarian 25.3% | OVCAR-4 ovarian 39% | OVCAR-3 ovarian 19.4% | SW-620 colon 32.8% | MCF7 breast 26.8% | HCT-116 colon 21.8% | HCC-2998 colon 67.1% | KM12 colon 30.6%
active: SR leukemia -20.2% | SK-OV-3 ovarian -37.4% | IGROV1 ovarian -44.8% | NCI/ADR-RES ovarian -16.8% | T-47D breast -4.87% | BT-549 breast 8.14% | MDA-MB-435 melanoma -34.7%

O=c1[nH]c([C@@H]2CCCN2)nc2c1oc1ccc(Cl)cc12
inactive: SR leukemia 34.1% | RPMI-8226 leukemia 86.6% | OVCAR-8 ovarian 72.9% | OVCAR-5 ovarian 49.8% | OVCAR-4 ovarian 84.5% | SK-OV-3 ovarian 24% | IGROV1 ovarian 81.3% | OVCAR-3 ovarian 65% | NCI/ADR-RES ovarian 82.9% | T-47D breast 56.4% | BT-549 breast 58.5% | MDA-MB-435 melanoma 73.3% | SW-620 colon 22.7% | MCF7 breast 49.2% | HCT-116 colon 33.6% | KM12 colon 31.6%

CNC(=O)c1ccccc1Nc1nc(Nc2ccc3c(c2OC)CCC[C@H](N2CCN(CCO)CC2)C3)ncc1Cl
inactive: OVCAR-8 ovarian 12.5% | OVCAR-5 ovarian 11.1% | OVCAR-3 ovarian 30.7% | NCI/ADR-RES ovarian 14% | BT-549 breast 29.7%
active: SR leukemia -5.84% | RPMI-8226 leukemia -13% | OVCAR-4 ovarian 4.95% | SK-OV-3 ovarian -6.83% | IGROV1 ovarian -36.9% | T-47D breast -23.1% | MDA-MB-435 melanoma -27.6% | SW-620 colon -19.9% | MCF7 breast 6.63% | HCT-116 colon -62.6% | KM12 colon -27.3%

COc1c(OCCCN2CCOCC2)ccc2c3n(c(=NC(=O)c4cnc(N)nc4)nc12)CCN3
active: SR leukemia 5.24% | OVCAR-4 ovarian 7.97% | SK-OV-3 ovarian -31.8% | IGROV1 ovarian -22% | OVCAR-3 ovarian 4.64% | T-47D breast -24% | BT-549 breast -5.84% | MDA-MB-435 melanoma 4.22% | KM12 colon -2.1%
inactive: RPMI-8226 leukemia 11.3% | OVCAR-8 ovarian 15.7% | OVCAR-5 ovarian 14% | NCI/ADR-RES ovarian 22.7% | SW-620 colon 20.5% | MCF7 breast 11.9% | HCT-116 colon 13.8%

Source: PubChem BioAssay (NCI)
